Experimental data as given in PubChem BioAssay AID1220 (Sanford-Burnham Center for Chemical Genomics, 2008).
Among all 190,000 compounds or so, about 1,300 (0.68%) were called active. No stated cut-off is given here; in the data, active means inhibition above about 50%; inactive means the rest. For the sample, actives were picked, then their nearest neighbours and some compounds at random.

The compounds below were run against Mannose-6-phosphate isomerase (Homo sapiens) (UniProt P34949) (assay: MPI inhibition at elevated mannose 6-phosphate – biochemical, fluorescence intensity, high mannose 6-phosphate, primary screen (AID 1220)). Details: recombinant PMI enzyme, coupled fluorescence intensity; at 20 µM; active compounds read high.
Chain of Mannose-6-phosphate isomerase (Homo sapiens) (P34949 whole entry, looked up): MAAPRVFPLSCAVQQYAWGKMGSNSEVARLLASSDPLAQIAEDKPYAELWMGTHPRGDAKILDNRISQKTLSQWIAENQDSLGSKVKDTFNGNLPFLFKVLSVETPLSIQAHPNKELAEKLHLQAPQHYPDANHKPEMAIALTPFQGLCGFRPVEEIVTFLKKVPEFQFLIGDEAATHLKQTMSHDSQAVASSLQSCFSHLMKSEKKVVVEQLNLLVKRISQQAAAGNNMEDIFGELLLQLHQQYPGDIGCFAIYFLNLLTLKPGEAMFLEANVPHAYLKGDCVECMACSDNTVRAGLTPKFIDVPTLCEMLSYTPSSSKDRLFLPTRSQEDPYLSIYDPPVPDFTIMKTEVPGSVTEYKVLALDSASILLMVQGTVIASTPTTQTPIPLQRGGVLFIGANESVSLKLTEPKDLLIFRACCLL

Structure (SMILES) | inhibition
O=C(NNc1nc(-c2ccccc2)c2cc(Br)ccc2n1)c1ccc(S(=O)(=O)N2CCCCC2)cc1 | -0.2% (inactive)
COc1ccc(S(=O)(=O)N2CCc3ccccc32)cc1NC(C)=O | 1.8% (inactive)
COc1ccc2nc(S(=O)Cc3ncc(C)c(OC)c3C)[nH]c2c1 (stereo not drawn) | 50% (active)
O=C1C2C3C=CC(C4CC34)C2C(=O)N1/N=C/c1ccc(-c2ccc(F)cc2[N+](=O)[O-])o1 (stereo not drawn) | 14.4% (inactive)
CCN(CC)CCNC(=O)C(C(=O)c1ccccc1)n1ccccc1=O (stereo not drawn) | 1.8% (inactive)
CC1(C)C(=O)Nc2ccccc2N1C(=O)COc1cccnc1[N+](=O)[O-] | -1.5% (inactive)
CC1=CC(=O)C=C(C)C1=NOC(=O)c1cccc([N+](=O)[O-])c1 | -3% (inactive)
CCc1nc(N2CCOCC2)c(C#N)c2c1CCCC2 | 4.2% (inactive)
COc1ccc(N=Cc2cc3c(cc2O)OC(N)=C(C#N)C3c2ccccc2)cc1 (stereo not drawn) | 50.4% (active)
O=c1cnnc(Nc2cccc(F)c2)[nH]1 | -14.5% (inactive)
CC(=O)NCCc1ccc(S(=O)(=O)N2CCOCC2)cc1 | -2.7% (inactive)
COc1ccccc1N1CCN(C(=S)Nc2ccc3nc(N4CCOCC4)cc(C)c3c2)CC1 | 62.5% (active)
COc1c2ccoc2c(OC[C@@H](O)C(C)(C)OC)c2oc(=O)ccc12 | 9.3% (inactive)
O=C1C(Cl)=C(NCCN2CCCCC2)C(=O)c2ccccc21 | 54.3% (active)
CCOc1cc(NC(=S)NCCCOC)c(OCC)cc1NC(=O)c1ccco1 | 50.7% (active)
CCc1ccc(O)c(N=Cc2ccccc2O)c1 | 23.3% (inactive)
C/C(CC(=O)Nc1cccc(Cl)c1Cl)=N\NC(=O)c1ccccc1C | 2.3% (inactive)
CN(c1ncc(C(F)(F)F)cc1Cl)N1C(=O)c2cccc([N+](=O)[O-])c2C1=O | 6.1% (inactive)
Fc1ccc(N2CCN(C3=Nc4cccc5cccc3c45)CC2)cc1 | 32.1% (inactive)
Cc1ccc(C(=O)N/N=C/c2ccc(N3CCOCC3)cc2)c(C)c1 | -8% (inactive)
C=C1c2ccccc2NC(=S)N1Cc1ccc2c(c1)OCO2 | -15.3% (inactive)
COC(C(=O)Nc1ccc(F)cc1F)c1ccccc1 (stereo not drawn) | 0.3% (inactive)

Structure (SMILES) | inhibition
CCn1c(CN2CCN(CCO)CC2)nc2ccccc21 | 2.7% (inactive)
COc1ccc(Br)cc1CN1CCN(C(=O)c2ccc(OC)c(OC)c2)CC1 | 2.3% (inactive)
CCOc1cc(/C=C2\C(=O)N(c3ccc(C(N)=O)cc3)N=C2C)ccc1OC(=O)c1cccs1 | 61.4% (active)
O=C(Nc1cccc2ncccc12)c1ccc(-c2ccc(Br)cc2)o1 | 40.4% (inactive)
COc1ccccc1NC(=O)c1ccc(-c2ccccc2F)o1 | -0.4% (inactive)
CCOC(=O)N1CCN(c2c(NCC3CCN(Cc4cccc(C)c4)CC3)c(=O)c2=O)CC1 | 8.2% (inactive)
CCc1sc(C(=O)NCCc2ccc(S(N)(=O)=O)cc2)cc1Br | 7.3% (inactive)
CCC(=Nc1ccc(N)cc1)C1=C(O)C(C(=O)OC)C(C)(C)CC1=O (stereo not drawn) | 53.8% (active)
Nc1cc(-c2cccc(Br)c2)nn1Cc1ccccc1 | 11.2% (inactive)
CC(C)c1ccccc1NC(=S)NCc1ccccc1F | 1.9% (inactive)
O=C(Oc1ccc(Cl)c2ccccc12)N1CCCCC1 | -3.1% (inactive)
CCSc1nnc(NC(=O)CSc2nc(CC)nc3c2c(=O)n(C)c(=O)n3C)s1 | 6.7% (inactive)
Cc1ccc(C(C)C)c(OCC(=O)N2CCOCC2)c1 | 4.1% (inactive)
CC1CCCC(NC(=O)COC(=O)CSc2ccc3ccccc3c2)C1C (stereo not drawn) | 7.7% (inactive)
O=c1oc2c(CN3CCOCC3)c(O)ccc2c2c1CCC2 | 14.1% (inactive)
O=C(Nc1ccccc1NC(=O)C1CCCO1)c1ccco1 (stereo not drawn) | 51.8% (active)
Cc1cc(C)c2cccc(N)c2n1 | 64% (active)
O=C(NC(=S)Nc1cccc2cnccc12)c1ccccc1 | 54.7% (active)
CN1/C(=C/c2cc[n+](C)c3ccccc23)C=Cc2ccccc21 | 58% (active)
CCCCc1nnc(NC(=O)C(C)Sc2nc(N)cc(=O)[nH]2)s1 (stereo not drawn) | 0.4% (inactive)
CCOc1ccc(N=C2NN=C(c3cc(C)n(CC4CCCO4)c3C)CS2)cc1 (stereo not drawn) | -81.4% (inactive)
c1ccc(COC2CCCN(Cc3nc(-c4cccs4)no3)C2)nc1 (stereo not drawn) | 13.3% (inactive)

Structure (SMILES) | inhibition
COc1ccc(C(=O)NCCSc2ccccc2)cc1 | 7.1% (inactive)
COc1ccc(O)c(CNc2ccccc2F)c1 | 17.2% (inactive)
Cc1nc2ccc(NC(=O)/C=C/C(=O)O)cc2nc1C | 42.9% (inactive)
Cc1nc2nc(SCC(=O)N3CCOCC3)nn2c(C)c1Cc1c(F)cccc1Cl | 18.6% (inactive)
COc1ccc(N2C(=O)C(Cl)=C(N(CCO)Cc3ccccc3)C2=O)cc1 | 3.2% (inactive)
CCC(C)c1ccc(O)c(N)c1 (stereo not drawn) | 31.5% (inactive)
COc1cc(OC)cc(-c2nnc(SCc3c(F)cccc3Cl)o2)c1 | 8.3% (inactive)
O=C(C1=C[C@H](c2ccc(C(F)(F)F)cc2)C[C@H](OCCCCO)O1)N1CCOCC1 | -0.7% (inactive)
CC1=C(C(=O)OCC2CCCO2)C(c2coc3ccccc3c2=O)C2=C(CC(C)(C)CC2=O)N1 (stereo not drawn) | -4.3% (inactive)
CCCCn1c(NC(=O)c2ccccc2Cl)c(C#N)c2nc3ccccc3nc21 | 53.7% (active)
Clc1ccc(-c2cn3cc(Br)ccc3n2)cc1Cl | -15.2% (inactive)
Nc1cc2c(cc1O)CCCC2 | 54.3% (active)
CCOC(=O)c1ccc(CN(Cc2ccc(C)cc2)S(=O)(=O)c2cccc([N+](=O)[O-])c2)cc1 | -10% (inactive)
COCCn1c(SCc2cccnc2)nnc1-c1ccco1 | -18.7% (inactive)
OC1CCCN(Cc2cn(Cc3ccccc3)nc2-c2cc3ccccc3o2)C1 (stereo not drawn) | 15.3% (inactive)
COc1cc([N+](=O)[O-])ccc1NC(=O)CCCOc1cccc(C)c1C | 9.2% (inactive)
CCn1c(C)nc2cc(C(=O)N/N=C/c3cccc(OC)c3O)ccc21 | -8.6% (inactive)
O=C(Nc1ccccc1)C1=C[C@@H](c2ccc(C(F)(F)F)cc2)C[C@@H](OCc2ccc(CO)cc2)O1 | 18% (inactive)
O=[N+]([O-])c1cc([N+](=O)[O-])c2c(=Nc3ccccc3)n(-c3ccccc3)n(O)c2c1 | 52.9% (active)
CCCC(=O)NC(c1ccc(OC)c(OC)c1)c1c(O)ccc2ccccc12 (stereo not drawn) | 23.2% (inactive)
Nn1c(SCc2ccccn2)nncc1=O | -1.6% (inactive)
COc1ccc(S(=O)(=O)Nc2cc(Sc3ncn[nH]3)c(O)c3ccccc23)cc1 | 72.4% (active)

Structure (SMILES) | inhibition
O=C1CCCN1c1nccs1 | -6.6% (inactive)
Cc1nnc(NC(=O)CSc2nccn2C)s1 | -2.9% (inactive)
Cc1ccc(C(=O)Oc2ccccc2N2C(=O)C3C4CCC(C4)C3C2=O)cc1 (stereo not drawn) | 0.7% (inactive)
C=CCn1c(O)c(CN2CCOCC2)c(C)c(C#N)c1=O | 56.6% (active)
COc1cccc2c(=O)c(C/C=C(/C)Cl)c(C)[nH]c12 | 4.6% (inactive)
CC1CCN(S(=O)(=O)c2ccc(C(=O)OCc3ccc4c(c3)OCO4)cc2)CC1 | -5.5% (inactive)
Cc1c(-n2cc(C(=O)O)c(=O)c3cc(F)c(N4CCCC4)c(F)c32)c(=O)n(-c2ccccc2)n1C | 16% (inactive)
CC1(C)CC2CC(C)(CN2C(=O)C23CCC(C)(C(=O)O2)C3(C)C)C1 (stereo not drawn) | 9.1% (inactive)
COC(=O)c1ccc(NC(=O)C(=O)c2cccn2C)cc1 | 52.2% (active)
Clc1cccc(OCCn2cncn2)c1Cl | -4.8% (inactive)
N#Cc1c(N)n(-c2ccccc2)c(=O)c2cc([N+](=O)[O-])ccc12 | 36.6% (inactive)
CCOC(=O)c1c(-c2ccco2)csc1NC(=O)CSc1nnc(N)s1 | 9.8% (inactive)
O=C(Cc1ccc(Cl)cc1)N/N=C/c1cccs1 | 15.1% (inactive)
Cc1ccc(C2N(C)c3ccccc3-c3nc4ccccc4n32)o1 (stereo not drawn) | 3.8% (inactive)
CC1=CC(=O)C(C(C)C)=CC1=NC(=O)c1ccc(C)cc1 | 79% (active)
CC(=O)NCC(=O)OCC(=O)Nc1ccc(C(C)=O)cc1 | -8.8% (inactive)
CCOc1ccc(NC(c2ccccn2)c2oc(CO)cc(=O)c2O)cc1 (stereo not drawn) | 51.1% (active)
CCn1c2ccccc2c2nc3cc(C(=O)O)ccc3nc21 | 33.7% (inactive)
Cc1ccc(OCC(=O)c2cc(C)n(Cc3cccs3)c2C)c([N+](=O)[O-])n1 | 26.4% (inactive)
O=C(CNC(=S)N(CCCN1CCOCC1)Cc1cccs1)N1CCCC1 | -5% (inactive)
Cc1cccc(Cn2ccc(NC(=O)c3cccnc3)n2)c1 | -9.3% (inactive)
CC(=O)N1CCC(N(CCN2CCOCC2)C(=S)Nc2cccc(C)c2)CC1 | -11.5% (inactive)

Structure (SMILES) | inhibition
O=C(CSCc1ccc(Cl)cc1)NCCSCc1ccco1 | 4% (inactive)
Cn1c(-c2ccccc2)cc(=O)c2ccccc21 | 2% (inactive)
Cc1ccc(-n2nnnc2SCC(=O)NNC(=O)c2ccc([N+](=O)[O-])cc2)cc1 | 8.5% (inactive)
Nc1c(C(=O)NCc2ccco2)c2nc3ccccc3nc2n1CCc1ccccc1 | 34.8% (inactive)
O=[N+]([O-])c1ccc(N2CCCC2)cc1N1CCCC1 | 50.2% (active)
N#C/C(=C/c1ccc(N2CCOCC2)o1)c1ccc(Cl)cc1 | 42.5% (inactive)
O=C(CN1CCN(c2ccccc2)CC1)Nc1ccc2c(c1)OCCO2 | -3.7% (inactive)
CC(C)[C@H](NC(=O)c1ccccc1)C(=O)OCc1nnc(-c2ccccc2)o1 | 3.9% (inactive)
CCOc1ccc(S(=O)(=O)N2CCN(c3ccccc3F)CC2)c2cccnc12 | 27% (inactive)
C=CCOc1c(Br)cc(CNc2ccc(NC(=O)C(C)C)c(OC)c2)cc1OC | 41.7% (inactive)
O=[N+]([O-])c1cccc(-c2ccc(C(=S)N3CCOCC3)o2)c1 | 47% (inactive)
O=C(COC(=O)c1ccccc1[N+](=O)[O-])c1ccc(C2CCCCC2)cc1 | -0.8% (inactive)
Cc1ccc(C(=O)COC(=O)c2c(C)cc(=O)oc2C)cc1[N+](=O)[O-] | 58.1% (active)
Cc1cc(C(=O)C(=O)O)c(C)n1-c1ccc(Cl)c(Cl)c1 | -3% (inactive)
Nc1cc(Cl)ccc1N1CCOCC1 | -3.8% (inactive)
COc1ccc(NC2SC(=O)N(CC(=O)O)C2=O)cc1 (stereo not drawn) | 12.1% (inactive)
Cc1cc(C)cc(N2C(=O)CN(Cc3sccc3C)C2=S)c1 | 0.5% (inactive)
COc1cc(C(=O)NCC(C)C)cc(OC)c1OC | -10.5% (inactive)
O=c1c2ccccc2sn1-c1ccc(S(=O)(=O)N2CCCC2)cc1 | 5% (inactive)
O=C(CS(=O)(=O)c1ccccc1)Nc1nc(-c2ccc(F)cc2)cs1 | 8.2% (inactive)
